MCF10A rereplic: inducers of DNA re-replication in MCF 10A breast cells; 350,000 tested, 2.9% active; MCF 10A DNA re-replication, Hoechst nuclear intensity, 48 h; Potency, µM (top dose mostly 46.1 µM), usual class: activators; note: nearly all actives have a fitted effect of over 50% in size
SW480 rerep: inducers of DNA re-replication in SW480 colon cancer cells. SW480 DNA re-replication, Hoechst DNA content imaging, 48 h. Potency, µM (top dose mostly 46.1 µM), hits mostly activators. 340,000 tested, 1.8% active. AID 624297; note: nearly all actives have a fitted effect of over 55% in size
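Treated cells incubate 48 hr (37 C, 5% CO2), are stained 40 min with Hoechst, and nuclear fluorescence is enumerated; a rise in nuclei with high DNA signal marks re-replication.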
IL-1B inflam inh: inflammasome signaling inhibition, IL-1 beta readout; THP-1 LPS/ATP IL-1B secretion, AlphaLISA, 16 h; hits give low values; activity change, % at 57.5 µM; 360,000 tested, 4.7% active; AID 743279; in the data active = activity change below about -50%; inconclusive = mostly about -30% to -49%
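THP-1 cells pretreated 1 hr with compounds (up to 57.5 uM final), then stimulated with LPS (250 ng/mL final) plus ATP (1.25 mM final); secreted IL-1B measured by AlphaLISA after 16 hr, decreased signal indicating inhibition.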
TDP1 cell noCPT: qHTS for Inhibitors of human tyrosyl-DNA phosphodiesterase 1 (TDP1): qHTS in cells in absence of CPT; Potency, µM (doses to about 46.2 µM), hits mostly inhibitors; 420,000 tested, 15% active; DT40 Tdp1-/- hTDP1 cells, no CPT, ATP luminescence, 48 h; note: nearly all actives have a fitted effect of over 55% in size
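Growth of hTDP1-complemented DT40 Tdp1-knockout cells is measured by ATP luminescence after at least 48 hr compound exposure at 37 °C, with DMSO substituting for the 20 nM CPT used in the parallel screen.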
DT40 TDP1 CPT: DT40-hTDP1 cell growth loss with CPT; Potency, µM (top dose mostly 46.2 µM), hits mostly inhibitors; chicken DT40 Tdp1-/-;hTDP1 cells + 20 nM CPT, ATP luminescence, 48 h; 420,000 tested, 12% active; note: nearly all actives have a fitted effect of over 55% in size
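Chicken DT40 Tdp1-/- cells complemented with human TDP1, 400 cells/well, exposed to compounds plus 20 nM camptothecin for at least 48 h at 37 C; viability read as ATP content by CellTiter-Glo luminescence.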
BCR signal inh: inhibitors of chronic active B-cell receptor signaling. ABC-DLBCL IkBa-CBG/CBR reporter, luminescence ratio, 4 h. Potency, µM (top dose mostly 46.1 µM), most hits filed as inhibitors. 340,000 tested, 0.05% active. AID 493014; active = well fitted inhibition curve with a large enough effect in the signal ratio, with a control signal flat, not every such curve was filed as active; inconclusive = small, poorly fitted or top-dose-only effect, or effect the other way, or a change in a side signal; the % refers to the signal ratio
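Doxycycline induced both beetle luciferases in TMD8 lymphoma cells; IKK-driven degradation limits the IkappaBalpha-fused green signal, while red luminescence normalises for cell number and nonspecific effects. Compounds tested up to 46 uM, 4 hrs.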
Hits are given with their value; n = inactive; u = inconclusive; x = not tested or not shown; [ ] = remark or other dose. Most compounds without a hit are left out; they make up all but 19% or so of the library. Unless noted, calls come from the whole dose curve; as a rule, active = well fitted curve in the direction sought with a large enough effect; inconclusive = small, poorly fitted or top-dose-only effect, or another doubt; inactive = no such curve, though single readings can be large; an effect the other way counts as inactive or inconclusive.

SMILES	MCF10A rereplic	SW480 rerep	IL-1B inflam inh	TDP1 cell noCPT	DT40 TDP1 CPT	BCR signal inh
CC(=O)n1cc(N(C(=O)CCl)c2ccc([N+](=O)[O-])cc2)c2ccccc21	u	16µM	-101	2.6µM	2.3µM	u
COCCCC1CCN(C(=O)c2cc(COc3ccc(C)nc3)on2)CC1	n	n	n	10µM	18µM	n
Cc1cccc(NC(=O)NCC(c2ccco2)N2CCCCC2)c1 (configuration not stated)	n	u	n	n	n	u
COC(=O)c1cc2occc2n1CC(=O)Nc1cc(OC)cc(OC)c1	n	n	-51.9	n	n	n
CCOc1cc(N2CCOCC2)c(OCC)cc1NS(=O)(=O)c1ccc(Cl)s1	6.3µM	18µM	n	2.9µM	4.6µM	u
Cc1occc1C(=O)N/N=C/C1=C(N2CCOCC2)C(=C\c2ccc(Cl)cc2Cl)/CC1	2.1µM	2.9µM	n	7.3µM	u	u
COc1cccc(/C=N/NC(=O)Cn2cnc3c2c(=O)n(C)c(=O)n3C)c1OC	n	n	n	n	n	u
O=C(Cc1ccc(NC(=O)N2CCSc3ncccc32)cc1)NCCc1ccccc1	x	x	x	n	u	x
COc1ccccc1NC(=O)c1ccccc1C(=O)N(C)Cc1ccccc1	n	n	n	n	n	n
COCC(=O)OC1CCn2c1nc1c2C(=O)C(C)=C(NC(C)=O)C1=O (configuration not stated)	9.2µM	1.46µM	n	2.31µM	2.59µM	x
O=C(/C=C/c1ccc([N+](=O)[O-])s1)N1CCN(c2ccccc2)CC1	u	n	n	16µM	u	n
CN(CC(=O)NCC(=O)Nc1ccc(F)c(F)c1F)C1CCS(=O)(=O)C1 (configuration not stated)	u	n	n	n	n	n
CCOC(=O)C1=C(CN2CCN(c3ccccc3F)CC2)NC(=O)NC1c1ccc(Cl)cc1 (configuration not stated)	x	x	x	16.4µM	25.9µM	x
CC(C)(C)OC(=O)N1CCCC(C(=O)Nc2ccc(C(=O)NCCc3ccccc3)cc2)C1 (configuration not stated)	n	n	n	u	u	x
O=c1oc(CCCO)cc2ccc(C#Cc3cccnc3)cc12	n	n	n	n	u	n
CC(=O)c1cccc(NC(=O)CSc2nnc(C(C)N(C)C)n2-c2ccc(F)cc2)c1 (configuration not stated)	n	n	n	u	u	n
Cn1cnc(C(=O)NCc2ccc(CNC(=O)OC(C)(C)C)cc2)c1C(=O)NCc1ccc(CNC(=O)OC(C)(C)C)cc1	n	n	n	u	21µM	u
CSc1cccc(NC(=O)COc2ccccc2)c1	u	n	n	4.6µM	8.2µM	u
O=[N+]([O-])c1ccccc1OCCCOc1cccc2cccnc12	n	n	n	u	u	u
CS(=O)(=O)N1CCC2(CC1)CN(Cc1nccs1)C2	x	x	x	n	n	x
COc1ccc(C(C)NC(=O)c2ccncc2)cc1 (configuration not stated)	n	n	n	n	n	n
Cc1ccc(-n2ccnc2SCC(=O)N(CC(C)C)C2CCS(=O)(=O)C2)c(C)c1 (configuration not stated)	n	n	n	18µM	u	n
CN(C)CCNc1ccc2ncn3c4ccc(O)cc4c(=O)c1c23	u	u	-104	0.023µM	0.052µM	x
CSc1ccc(CN2CCC(n3nccc3NC(=O)C3CCOC3)CC2)cc1 (configuration not stated)	n	n	n	n	n	n
CC1=C(C(=O)N(C)C)CC(CC(=O)NC2CCCCC2)C(=O)N1Cc1ccc(C(C)(C)C)cc1 (configuration not stated)	x	x	n	u	u	x
SMILES	MCF10A rereplic	SW480 rerep	IL-1B inflam inh	TDP1 cell noCPT	DT40 TDP1 CPT	BCR signal inh
Cn1c(=O)c2c(SC3CCCC3)nc(C3CC3)nc2n(C)c1=O	n	n	n	20.6µM	u	n
O=C(CCNS(=O)(=O)c1ccc(Br)cc1)NCc1ccco1	n	n	n	n	n	n
CCOc1ccc(CNC(=S)N/N=C/c2ccc(OC)c(OC)c2)cc1	n	n	n	u	n	n
CO/N=C/c1ccc(N2CCN(C(=O)c3cccc(C(F)(F)F)c3)CC2)c([N+](=O)[O-])c1	n	u	n	21µM	15µM	u
Cc1ccc(NS(=O)(=O)c2ccc(C(=O)NCc3ccncc3)cc2)cc1	n	n	n	u	u	u
CC(C)CCn1c(CN2CCN(c3cccc(Cl)c3)CC2)nc2c1c(=O)n(C)c(=O)n2C	n	n	n	23.1µM	u	n
CCOc1cc(N2CCOCC2)c(OCC)cc1NC(=O)CCC1CCCC1	u	n	n	18µM	16µM	n
O=C(CN1C(=O)COc2ccc(S(=O)(=O)Nc3ccccc3)cc21)Nc1cccc(Cl)c1	x	x	x	u	16.4µM	x
Cc1cccc(-c2noc(-c3ccc(NCc4ccccc4)c([N+](=O)[O-])c3)n2)c1	x	x	x	n	n	x
COc1ccc(C2/C(=C(/O)c3ccccc3)C(=O)C(=O)N2C)cc1OC (configuration not stated)	n	n	n	n	n	u
Cc1cccc(N(CC(=O)N/N=C/c2ccc(C(=O)O)cc2)S(=O)(=O)c2ccccc2)c1C	n	n	n	u	n	x
CCOC(=O)C1(C)Oc2cccnc2NC1=O (configuration not stated)	n	n	-69.7	n	n	n
Cc1ccn2cc(C(=O)Nc3cccc(C(=O)NC4CC4)c3)nc2c1	n	n	n	16µM	u	u
COc1ccc(OC)c2[nH]c(C(=O)N/N=C/c3ccccc3O)cc12	u	u	n	3.7µM	5.2µM	n
CC(C)CCCN1C(N(C)C)=NC[C@@H]1Cc1ccccc1	n	n	n	21µM	21µM	n
Cn1c(OCc2cccnc2)nc2c1c(=O)n(Cc1ccc(F)cc1)c(=O)n2C	n	n	n	11.6µM	20.6µM	n
O=C(Nc1nnc(COc2ccc(Cl)cc2)s1)c1ccc([N+](=O)[O-])cc1	n	n	n	n	n	n
CCN(CC)Cc1cc(O)c(CN(CC)CC)cc1O	n	n	n	4.1µM	6.5µM	n
CCc1ccc(NC(=O)CCCN2C(=O)C3CC=CCC3C2=O)cc1 (configuration not stated)	n	n	n	u	n	n
O=C(O)CCC(=O)N1N=C(c2ccc(Br)cc2)CC1c1cccc(Br)c1 (configuration not stated)	n	n[1.84 µM]	n	n	u	u

Bioassay records (PubChem BioAssay)
